For some of these results: Measured potencies and affinities stand elsewhere.

Holding throughout (parameters): scale not given: direction of the effect not stated beside the values
Experiment [1] concerns the target Protein translocase subunit SecA (Escherichia coli (strain K12)) (UniProt P10408). Nature of the experiment: Assay to Identify E. coli SecA ATPase Inhibitors. To be noted: 30 µM. It counts as functional.
For experiment [2], the target named is T1, Ubiquitin-activating enzyme e1, putative (Leishmania donovani (strain BPK282A1)) (UniProt E9BSI1).
T1 sequence (whole entry): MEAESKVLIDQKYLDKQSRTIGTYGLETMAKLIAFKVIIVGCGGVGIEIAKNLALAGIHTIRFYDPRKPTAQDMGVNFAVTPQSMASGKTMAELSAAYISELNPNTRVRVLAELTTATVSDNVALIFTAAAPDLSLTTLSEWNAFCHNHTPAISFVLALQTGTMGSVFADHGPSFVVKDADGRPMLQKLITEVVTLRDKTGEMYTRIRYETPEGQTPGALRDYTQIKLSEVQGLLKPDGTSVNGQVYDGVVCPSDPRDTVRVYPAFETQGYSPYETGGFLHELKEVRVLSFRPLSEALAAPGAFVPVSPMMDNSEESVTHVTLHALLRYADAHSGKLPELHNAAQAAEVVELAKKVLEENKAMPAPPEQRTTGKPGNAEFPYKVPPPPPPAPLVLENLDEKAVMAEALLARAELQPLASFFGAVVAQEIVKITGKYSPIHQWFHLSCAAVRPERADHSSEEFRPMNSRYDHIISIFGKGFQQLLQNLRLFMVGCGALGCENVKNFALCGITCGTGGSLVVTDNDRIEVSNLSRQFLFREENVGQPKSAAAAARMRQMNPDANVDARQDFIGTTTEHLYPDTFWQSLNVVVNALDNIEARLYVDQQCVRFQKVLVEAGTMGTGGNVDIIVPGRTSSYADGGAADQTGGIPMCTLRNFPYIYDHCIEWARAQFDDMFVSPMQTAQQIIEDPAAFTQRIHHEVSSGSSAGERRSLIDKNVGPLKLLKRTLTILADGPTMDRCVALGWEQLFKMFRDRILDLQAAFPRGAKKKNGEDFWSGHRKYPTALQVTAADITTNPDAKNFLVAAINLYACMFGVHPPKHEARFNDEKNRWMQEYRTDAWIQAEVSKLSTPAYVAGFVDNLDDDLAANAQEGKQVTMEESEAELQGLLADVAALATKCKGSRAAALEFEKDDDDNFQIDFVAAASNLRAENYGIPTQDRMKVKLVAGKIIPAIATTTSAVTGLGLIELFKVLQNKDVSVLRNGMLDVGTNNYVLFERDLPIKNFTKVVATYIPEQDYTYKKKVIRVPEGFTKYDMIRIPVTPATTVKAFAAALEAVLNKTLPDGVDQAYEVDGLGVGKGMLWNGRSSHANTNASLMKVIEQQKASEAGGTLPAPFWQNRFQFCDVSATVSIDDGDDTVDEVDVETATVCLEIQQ
Nature of the experiment: Leishmania donovani Ubiquitin Activating Enzyme (LdE1). The note with it: 30 µM. Type of experiment: functional.

Experiment [3] concerns the target Sialic acid-binding Ig-like lectin 9 (Homo sapiens) (UniProt Q9Y336). Nature of the experiment: Hs-Siglec9 ALPHAscreen SOP 20170721. To be noted: 10 µM. Background: Alpha assays give light when donor and acceptor beads are brought close together.
Another experiment deals with Trypanosoma cruzi. Nature of the experiment: Trypanosoma cruzi phosphomannomutase and mannose-1-phosphate guanylyltransferase assay. To be noted: 10 µM. It counts as functional.
The target in experiment [4] is T2, Arginase-2, mitochondrial (Homo sapiens) (UniProt P78540).
T2 sequence (whole entry): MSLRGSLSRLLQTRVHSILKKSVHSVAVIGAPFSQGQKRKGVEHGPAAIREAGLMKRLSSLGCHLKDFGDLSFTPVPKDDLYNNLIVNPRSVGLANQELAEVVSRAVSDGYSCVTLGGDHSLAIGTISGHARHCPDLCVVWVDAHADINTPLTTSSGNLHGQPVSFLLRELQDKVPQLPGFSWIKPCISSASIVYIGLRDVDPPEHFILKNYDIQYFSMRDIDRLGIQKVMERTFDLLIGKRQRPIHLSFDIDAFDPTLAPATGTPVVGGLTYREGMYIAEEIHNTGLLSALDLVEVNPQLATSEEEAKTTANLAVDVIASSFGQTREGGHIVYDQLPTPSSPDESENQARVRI
Nature of the experiment: in vitro enzyme assay to detect the production of urea directly proportional to the activity of Arginase II. Also: in the data most compounds retested in dose-response had high values. Type of experiment: functional. To be noted: 33.3 µM.

Experiment [5] addresses T3, Proteasome subunit beta (Trypanosoma cruzi) (UniProt O96673).
T3 sequence (whole entry): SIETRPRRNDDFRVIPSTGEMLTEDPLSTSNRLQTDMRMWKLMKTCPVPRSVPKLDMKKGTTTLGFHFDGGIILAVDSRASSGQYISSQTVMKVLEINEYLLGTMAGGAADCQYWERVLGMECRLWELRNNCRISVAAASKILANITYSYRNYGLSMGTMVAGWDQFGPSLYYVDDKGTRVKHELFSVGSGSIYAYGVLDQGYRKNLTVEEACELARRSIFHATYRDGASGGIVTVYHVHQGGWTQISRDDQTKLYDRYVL
Nature of the experiment: Trypanosoma cruzi proteasome chymotrypsin-like activity (TcProtChymo) assay. Also: in the data most compounds retested in dose-response had high values. Type of experiment: functional. To be noted: 9.37 µM.

The species entered for the next experiment is Homo sapiens. Nature of the experiment: To identify inhibition of the IFN signalling (Jak-Stat) pathway via expression of an eGFP reporter gene under the control of an IFN-stimulated response element (ISRE) containing MxA promoter. It counts as functional. The note with it: 30 µM. A general note: A reporter such as luciferase makes a cellular process visible.

Experiment [6] has as its target T4, Tyrosyl-tRNA synthetase, putative (Trypanosoma cruzi (strain CL Brener)) (UniProt Q4DSP6).
T4 sequence (whole entry): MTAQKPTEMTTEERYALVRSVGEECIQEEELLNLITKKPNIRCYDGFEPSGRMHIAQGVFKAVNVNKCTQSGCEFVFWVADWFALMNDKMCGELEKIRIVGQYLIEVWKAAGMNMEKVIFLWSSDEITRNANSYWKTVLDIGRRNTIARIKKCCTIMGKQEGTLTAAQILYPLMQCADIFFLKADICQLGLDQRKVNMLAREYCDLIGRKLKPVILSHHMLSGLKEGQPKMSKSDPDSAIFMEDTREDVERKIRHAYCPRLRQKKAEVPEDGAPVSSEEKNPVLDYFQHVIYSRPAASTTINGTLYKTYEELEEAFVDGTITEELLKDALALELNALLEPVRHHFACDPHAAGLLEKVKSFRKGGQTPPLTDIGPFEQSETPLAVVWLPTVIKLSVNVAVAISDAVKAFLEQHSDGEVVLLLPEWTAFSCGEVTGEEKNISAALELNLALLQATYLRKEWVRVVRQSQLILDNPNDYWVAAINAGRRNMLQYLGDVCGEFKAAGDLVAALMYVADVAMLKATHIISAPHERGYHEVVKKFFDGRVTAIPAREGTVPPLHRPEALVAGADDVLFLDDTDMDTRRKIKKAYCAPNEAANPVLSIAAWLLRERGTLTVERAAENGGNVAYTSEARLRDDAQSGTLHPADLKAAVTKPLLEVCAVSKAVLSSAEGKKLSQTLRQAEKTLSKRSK
Nature of the experiment: Trypanosoma cruzi tyrosyl tRNA synthetase (TcYRS) _High Tyrosine SOP. Also: in the data most compounds retested in dose-response had high values. The note with it: 30 µM. It counts as functional.

For experiment [7], the target named is T4, Tyrosyl-tRNA synthetase, putative (Trypanosoma cruzi (strain CL Brener)). Nature of the experiment: Trypanosoma cruzi tyrosyl tRNA synthetase (TcYRS) SOP. Type of experiment: functional. The note with it: 30 µM.
In experiment [8] the target is Chromo domain-containing protein 1 (Saccharomyces cerevisiae (strain ATCC 204508 / S288c) (Baker's yeast)) (UniProt P32657). Nature of the experiment: ScCHD-1 Enzyme Inhibition Assay. Also: in the data most compounds retested in dose-response had high values. To be noted: 30 µM. It counts as functional.
The target in experiment [9] is AMP-activated protein kinase, AMPK (Homo sapiens) (UniProt P54646+O43741+P54619+Q9UGJ0+Q9Y478+Q13131+Q9UGI9). Nature of the experiment: AMP-dependent Kinase enzyme assay. An in vitro enzyme assay that detects ADP turnover that is directly proportional to AMPK activity. This uses naive AMPK that is activated during the assay with MK-8722. The note with it: 30 µM. It counts as functional.

Sequence of Sialic acid-binding Ig-like lectin 9 (Homo sapiens) (Q9Y336 whole entry): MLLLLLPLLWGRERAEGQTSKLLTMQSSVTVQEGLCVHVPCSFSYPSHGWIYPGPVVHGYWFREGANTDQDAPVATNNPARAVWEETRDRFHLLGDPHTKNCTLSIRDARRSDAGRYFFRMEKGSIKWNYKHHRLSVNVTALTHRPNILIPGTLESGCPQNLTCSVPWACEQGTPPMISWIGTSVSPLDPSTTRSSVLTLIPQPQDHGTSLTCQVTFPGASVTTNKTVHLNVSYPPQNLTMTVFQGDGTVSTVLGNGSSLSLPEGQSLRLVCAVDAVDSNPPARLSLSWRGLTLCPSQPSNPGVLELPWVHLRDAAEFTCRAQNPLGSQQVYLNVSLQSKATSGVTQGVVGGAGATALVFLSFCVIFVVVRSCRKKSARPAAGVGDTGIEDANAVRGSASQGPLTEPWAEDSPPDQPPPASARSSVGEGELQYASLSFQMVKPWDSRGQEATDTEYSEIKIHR
Sequence of Chromo domain-containing protein 1 (Saccharomyces cerevisiae (strain ATCC 204508 / S288c) (Baker's yeast)) (P32657 whole entry, the tested form may be a part): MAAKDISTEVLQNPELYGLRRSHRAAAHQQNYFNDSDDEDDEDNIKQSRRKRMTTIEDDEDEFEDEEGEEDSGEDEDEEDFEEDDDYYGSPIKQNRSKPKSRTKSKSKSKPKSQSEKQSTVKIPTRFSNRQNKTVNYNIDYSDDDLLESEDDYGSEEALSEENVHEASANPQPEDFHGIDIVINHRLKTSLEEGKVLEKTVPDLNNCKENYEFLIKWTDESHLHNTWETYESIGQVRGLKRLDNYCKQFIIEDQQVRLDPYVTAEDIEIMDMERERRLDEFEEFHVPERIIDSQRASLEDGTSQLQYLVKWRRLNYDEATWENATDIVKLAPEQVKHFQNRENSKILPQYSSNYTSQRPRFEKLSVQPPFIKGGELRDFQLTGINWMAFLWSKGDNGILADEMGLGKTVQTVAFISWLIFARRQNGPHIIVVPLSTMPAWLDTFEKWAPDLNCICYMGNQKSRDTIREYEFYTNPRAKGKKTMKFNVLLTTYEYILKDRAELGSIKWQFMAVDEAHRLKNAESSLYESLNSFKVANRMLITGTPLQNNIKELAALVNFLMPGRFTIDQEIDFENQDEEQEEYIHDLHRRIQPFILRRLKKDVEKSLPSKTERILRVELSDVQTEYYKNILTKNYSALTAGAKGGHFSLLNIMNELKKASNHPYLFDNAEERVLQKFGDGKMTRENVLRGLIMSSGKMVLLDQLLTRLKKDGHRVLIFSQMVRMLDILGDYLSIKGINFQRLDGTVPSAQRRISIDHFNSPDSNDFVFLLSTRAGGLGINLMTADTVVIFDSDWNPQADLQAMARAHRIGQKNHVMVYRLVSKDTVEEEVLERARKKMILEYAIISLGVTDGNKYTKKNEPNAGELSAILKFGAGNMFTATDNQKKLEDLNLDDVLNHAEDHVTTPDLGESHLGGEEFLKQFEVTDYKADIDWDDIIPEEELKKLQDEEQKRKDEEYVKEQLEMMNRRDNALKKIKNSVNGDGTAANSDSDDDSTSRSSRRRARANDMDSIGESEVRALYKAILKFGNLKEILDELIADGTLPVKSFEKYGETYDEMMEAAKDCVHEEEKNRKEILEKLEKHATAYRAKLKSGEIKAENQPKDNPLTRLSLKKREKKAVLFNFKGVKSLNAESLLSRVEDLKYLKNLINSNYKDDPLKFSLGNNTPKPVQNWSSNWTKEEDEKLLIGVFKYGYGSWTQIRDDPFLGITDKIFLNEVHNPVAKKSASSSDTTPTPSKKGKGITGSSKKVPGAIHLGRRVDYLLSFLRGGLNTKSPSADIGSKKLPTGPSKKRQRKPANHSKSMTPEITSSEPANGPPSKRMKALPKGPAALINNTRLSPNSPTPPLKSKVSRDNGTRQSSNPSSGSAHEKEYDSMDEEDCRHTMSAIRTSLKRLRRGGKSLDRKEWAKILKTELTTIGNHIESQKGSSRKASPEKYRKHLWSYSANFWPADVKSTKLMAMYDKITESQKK
Sequence of Protein translocase subunit SecA (Escherichia coli (strain K12)) (P10408 whole entry): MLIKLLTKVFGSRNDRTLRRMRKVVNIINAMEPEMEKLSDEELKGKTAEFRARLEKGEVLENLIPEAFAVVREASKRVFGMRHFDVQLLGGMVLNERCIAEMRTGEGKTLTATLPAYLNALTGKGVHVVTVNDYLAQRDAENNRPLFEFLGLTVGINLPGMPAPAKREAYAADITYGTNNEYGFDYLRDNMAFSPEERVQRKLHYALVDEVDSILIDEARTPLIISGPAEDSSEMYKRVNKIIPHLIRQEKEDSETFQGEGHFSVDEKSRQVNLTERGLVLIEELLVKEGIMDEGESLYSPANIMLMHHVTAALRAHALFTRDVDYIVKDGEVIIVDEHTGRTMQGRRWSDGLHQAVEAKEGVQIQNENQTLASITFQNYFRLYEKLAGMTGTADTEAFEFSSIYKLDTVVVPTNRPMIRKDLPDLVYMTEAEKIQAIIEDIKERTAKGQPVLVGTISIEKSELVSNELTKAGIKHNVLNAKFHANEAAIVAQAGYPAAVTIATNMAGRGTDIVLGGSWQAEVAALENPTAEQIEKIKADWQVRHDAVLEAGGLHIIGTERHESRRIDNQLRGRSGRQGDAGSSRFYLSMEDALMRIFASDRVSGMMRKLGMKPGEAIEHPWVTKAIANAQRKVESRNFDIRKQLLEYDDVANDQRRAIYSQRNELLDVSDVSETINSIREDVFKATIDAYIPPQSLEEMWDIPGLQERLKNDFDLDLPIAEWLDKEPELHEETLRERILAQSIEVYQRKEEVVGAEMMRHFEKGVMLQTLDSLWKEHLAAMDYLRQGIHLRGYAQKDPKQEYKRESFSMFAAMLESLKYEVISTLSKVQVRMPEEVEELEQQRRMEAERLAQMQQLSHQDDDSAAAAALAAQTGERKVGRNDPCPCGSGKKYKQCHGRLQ

As to `O=C(NCc1cc(O)ncn1)C1COc2ccccc2C1` (stereo not drawn), the Percent Effect was -3.59% in experiment [1]; 10.8% in experiment [2]; 17.9% in experiment [3]; 3.59% in the experiment with Trypanosoma cruzi; 12.9% in [4]; 13% in experiment [5]. The Percent Effect is 9.77% in the experiment filed under Homo sapiens, 5.85% in experiment [6], 17.1% in [7] and -2.86% in [8].
For the molecule `CCC(C)Oc1ccc(CNCCNC(C)=O)cc1OC` (stereo not drawn), the Percent Effect in experiment [9] worked out at 2.89%.
With `O=C(c1ccc(F)cc1)N1CCC2(CCCN2CC2CC2)CC1`, the Percent Effect was -2.9% in experiment [1]; 9.09% in experiment [2]; -6.13% in experiment [3]; -6.57% in the experiment with Trypanosoma cruzi; 5.94% in experiment [4]; 14% in [5]. In addition, the Percent Effect in the experiment listed under Homo sapiens is 11.5%; in experiment [6], 0.966%; in experiment [7], 0%; in experiment [8], -3.47%.
`OCCN1CCCC(c2cccc(-c3ccccc3F)n2)C1` (stereo not drawn): the Percent Effect in [9] is 20.3%.
For the molecule `CCCC(=O)N1CCC2(CC1)CC(NC(C)=O)c1ccccc1O2` (stereo not drawn), the Percent Effect was 0.455% in experiment [1]; 1.3% in experiment [2]; -0.437% in experiment [3]; -4.69% in the experiment on Trypanosoma cruzi; 7.31% in experiment [4]; -0.0858% in [5]. In addition, the Percent Effect is 6.03% in the experiment filed under Homo sapiens, -1.93% in experiment [6], -5% in [7] and -2.27% in experiment [8].
With `COCC1CN(Cc2ccc(OC)cc2)Cc2nn(C)cc21` (stereo not drawn), the Percent Effect in [1] was 0.916%; in experiment [2], 22.1%; in experiment [3], -1.55%; in the experiment on Trypanosoma cruzi, -9.45%; in experiment [4], 12.2%; in [5], 18.4%. Moreover, the Percent Effect in the experiment listed under Homo sapiens was 20.9%; in [6], 6.84%; in [7], 2.56%; in experiment [8], -2.71%.
Take `Cc1ccc(-c2cn(C3CCN(C(=O)[C@H]4CCCO4)CC3)nn2)cc1`: in experiment [9], the Percent Effect is -0.746%.
On to `COCc1c(C(=O)NC2CCCC2)nnn1-c1ccc(C)cc1`, for which the Percent Effect is 106% in [1]; 9.33% in experiment [2]; -6.27% in experiment [3]; -2.37% in the experiment with Trypanosoma cruzi; 0.443% in [4]; 8.54% in [5]. Besides, the Percent Effect in the experiment listed under Homo sapiens is 14.6%; in experiment [6], -2.12%; in [7] it was 7.5%; in [8], -17.9%.
For the molecule `c1cc(-c2noc(CN3CCn4c(nnc4C4CC4)C3)n2)co1`, the Percent Effect was -1.2% in experiment [1]; 12.8% in [2]; 1.91% in [3]; 4.04% in the experiment on Trypanosoma cruzi; 6.15% in [4]; 2.13% in experiment [5]. The Percent Effect came to 16.4% in the experiment filed under Homo sapiens, 7.18% in experiment [6], 10.8% in [7] and 2.97% in experiment [8].
As for `CC(C)NC(=O)C1CN(C(=O)N2CCCC2)CC12CCOCC2` (stereo not drawn), the Percent Effect in experiment [1] was -1.18%; in experiment [2], -3.9%; in experiment [3] it was -4.49%; in the experiment with Trypanosoma cruzi, -1.27%; in experiment [4], -4.45%; in [5] it was -6.62%. The Percent Effect in the experiment filed under Homo sapiens was 5.24%; in experiment [6], 2.63%; in [7], 2.56%; in experiment [8], 2.05%.
For `CS(=O)(=O)N1CCC[C@]2(C[C@@H](Oc3ncccc3F)CO2)C1`, the Percent Effect in experiment [1] was -5.48%; in experiment [2], 11.7%; in experiment [3], -6.01%; with Trypanosoma cruzi, -0.682%; in experiment [4], 4.05%; in [5], 10.3%. The Percent Effect in the experiment listed under Homo sapiens is -0.297%; in experiment [6], 12.1%; in [7], 12.8%; in experiment [8], 1.06%.
For `Cc1occc1CNC(=O)N(CCCO)C1CCc2ccccc21` (stereo not drawn), the Percent Effect in experiment [1] is -4.54%; in [2], 10.7%; in experiment [3], 5.35%; in the experiment on Trypanosoma cruzi, 3.41%; in [4], -1.77%; in [5] it was 4.33%. Besides, the Percent Effect in the experiment filed under Homo sapiens is 16.1%; in experiment [6], 2.63%; in [7], 7.69%; in [8], -8.92%.
As for `Cc1cnn(CC2CCCN2C(=O)c2cc3c(F)cccc3[nH]2)c1` (stereo not drawn), the Percent Effect in experiment [1] was -2.09%; in experiment [2] it was 5.2%; in [3], 8.2%; in the experiment on Trypanosoma cruzi it was -5.6%; in experiment [4], -2.66%; in [5] it was 2.81%. The Percent Effect in the experiment filed under Homo sapiens was 26.7%; in [6], 1.96%; in experiment [7], 11.8%; in [8], -1.7%.

The record behind these values is ChEMBL document CHEMBL3988442, “University of Dundee, Small-Polar-MMV Screening Library” (2021).
